# Assay results from PubChem BioAssay AID686978 (National Center for Advancing Translational Sciences (NCATS), 2013).
# About 64,000 (15%) of roughly 420,000 compounds were called active. Not shown: some 27% with an inconclusive outcome. The call rests on the fitted dose curve; in most records, active means well fitted inhibition curve with a large enough effect; inconclusive means small, poorly fitted or top-dose-only effect; inactive means flat fitted curve, though single readings scatter. A selection follows.
# Assay: qHTS for Inhibitors of human tyrosyl-DNA phosphodiesterase 1 (TDP1): qHTS in cells in absence of CPT; further: nearly all actives have a fitted effect of over 55% in size
# Settings: DT40 Tdp1-/- hTDP1 cells, no CPT, ATP luminescence, 48 h; activity change, negative = growth inhibition: at 46.2 µM (top of the series)
# Procedure, shortened: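 Stably hTDP1-transfected Tdp1-null chicken DT40 cells were treated with library compounds minus camptothecin and grown for at least 48 hr at 37 °C, after which cellular ATP was quantified by luminescence.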
# On the % scale 0 is the no-effect control and ±100 the full control effect; potency means the concentration at half of the fitted maximal effect.
Structure (SMILES),"activity change, negative = growth inhibition",Potency
CCCS(=O)(=O)Nc1ccc(-c2cn3c(n2)SCC3)cc1,-17.9% (inactive),–
COCCn1c(SCC(=O)Nc2cc(Cl)ccc2OC)nc2c(c1=O)SC(C)C2 (stereo unspecified),–,20.6 µM (active)
CCc1ccc(Nc2nn3c(=O)c4cc5c(cc4nc3s2)OCO5)cc1,-10.1% (inactive),–
CN(CCO)C(=O)c1nc[nH]c1C(=O)N(C)Cc1ccccc1,-22% (inactive),–
O=C(CSc1nc2ccccc2c(=O)n1-c1ccc(F)cc1)NC1CC1,16.1% (inactive),–
C/C(=N/NC(=O)C1COc2ccccc2O1)c1ccco1 (stereo unspecified),-14.3% (inactive),–
COC(=O)c1cccc(N2C(=O)C3C4C=CC(CC4)C3C2=O)c1 (stereo unspecified),-0.408% (inactive),–
Cc1ccc2c(C)nc(N3CCCC(C(=O)NC(C)(C)CO)C3)nc2c1 (stereo unspecified),-23.1% (inactive),–
CCOc1ccc(C(C)=O)cc1COC(=O)CNC(=O)c1cccs1,-6.35% (inactive),–
COc1ccc(S(=O)(=O)N2CCN(C(=O)c3cc(C)oc3C)CC2)cc1,-7.03% (inactive),–
O=C(Nc1ccnc(-c2ccncc2)n1)c1cccs1,11% (inactive),–
CN(Cc1ccccc1Cl)C(=O)C1CCC(=O)N(CCc2cccc(F)c2)C1 (stereo unspecified),-23.9% (inactive),–
CC(=O)Cc1nsc(NC(=O)c2ccc(Cl)cc2Cl)n1,-8% (inactive),–
COc1cc2c(cc1OC)C(c1ccccc1Br)NC(=O)C2 (stereo unspecified),7.95% (inactive),–
Cc1ccc(NC(=O)NC(=O)c2ccccc2)cc1F,-4.06% (inactive),–
CCc1ccc2c(c1)cc(CN(C(=S)Nc1ccccc1Cl)C1CC1)c1nnnn12,-20.9% (inactive),–
CC(=O)c1c(C)[nH]c(C(=O)COc2ccc3c(C)cc(=O)oc3c2)c1C,–,20.6 µM (active)
O=C(NCCc1ccccc1)c1ccc2c(c1)N(Cc1ccc(F)cc1)C(=O)c1ccccc1S2(=O)=O,–,13 µM (active)
Cc1cc[n+](-c2[nH]c(=O)sc2/C=N/NC(=O)c2ccccc2[O-])cc1C,7.5% (inactive),–

Structure (SMILES),"activity change, negative = growth inhibition",Potency
CC(=O)NCCC(=O)Nc1nc(C)c(Cc2ccc3c(c2)OCO3)s1,–,inactive
CC1CCCN(c2cc3c(cc2F)c(=O)c(S(=O)(=O)c2cccc(Cl)c2)cn3Cc2ccccc2)C1 (stereo unspecified),-15% (inactive),–
CC(C)C(=O)N1c2ccccc2NC2=C(C(=O)CCC2)C1c1ccc(N(C)C)cc1 (stereo unspecified),-9.38% (inactive),–
O=C(/C=C/c1ccc([N+](=O)[O-])o1)NNC(=O)c1ccc(F)cc1,–,1.84 µM (active)
COc1ccccc1C1C(C(=O)N2CCCCC2)=C(C)Nc2nc3ccccc3n21 (stereo unspecified),2.64% (inactive),–
COc1ccc(-n2c(C)nn(CC3CC3)c2=O)cc1,10.3% (inactive),–
O=NN(CCCl)C(=O)NCCc1cccc[n+]1[O-],-3.59% (inactive),–
COCOc1cc(O)c(C(=O)/C=C/c2ccc(OCOC)c(OCOC)c2)c(OCOC)c1,–,23.1 µM (active)
CCCCC(=O)Nc1c2c(nn1-c1ccc([N+](=O)[O-])cc1)CS(=O)(=O)C2,13.8% (inactive),–
CC1(Cc2ccccc2C#N)C(=O)Nc2ccc(-c3ccc4[nH]ccc4c3)cc21 (stereo unspecified),–,4.11 µM (active)
CC(=O)OCCN(CCCn1c(-c2ccncc2)nc2ccccc21)c1nc(-c2ccc(C)cc2)cs1,-19.6% (inactive),–
CNC(=S)NNC(=O)c1oc2nc(-c3ccccc3)cc(-c3ccco3)c2c1N,-24% (inactive),–
COc1ccccc1N1CCN(c2nc(C)cc(=O)[nH]2)CC1,-10.7% (inactive),–
CCCCC1S/C(=N/N=C/c2cccs2)NC1=O (stereo unspecified),–,18.4 µM (active)
Cn1c(SCC(=O)Nc2ccc(Cl)cc2)nc(O)cc1=O,-3.9% (inactive),–
Cc1ccc(S(=O)(=O)CCC(=O)OCC(=O)N(C)C2CCS(=O)(=O)C2)cc1 (stereo unspecified),-9.23% (inactive),–
COc1cc(NC(=O)COC(=O)c2cnc(C)cn2)c(C)cc1[N+](=O)[O-],15.3% (inactive),–
COc1ccc(N2CCN(Cc3nnc(-c4ccccc4)o3)CC2)cc1,3.5% (inactive),–
CO/N=C/c1cn(-c2ccc(Cl)cc2)nn1,1.24% (inactive),–

Structure (SMILES),"activity change, negative = growth inhibition",Potency
CCOC(=O)C1(C)NC(c2ccco2)C2C(=O)N(c3ccccc3)C(=O)C21 (stereo unspecified),4.49% (inactive),–
CCOc1cccc(-n2nnnc2-c2ccc(OC)cc2)c1,–,2.91 µM (active)
CC(=O)CCS(=O)(=O)c1ccc(C)c(C)c1,–,29.1 µM (active)
COc1ccc(NC(=O)C2C3CCC(O3)C2C(=O)O)cc1OC (stereo unspecified),21.9% (inactive),–
COc1ccc(CC(=O)Nc2nnc3n2CCS3)cc1OC,-29.4% (inactive),–
Cc1cc2c(c(=O)n1Cc1ccco1)C(c1ccccc1)C(C#N)=C(N)O2 (stereo unspecified),-6.25% (inactive),–
CC(C)(C)SCCNC(=O)c1cccc([N+](=O)[O-])c1,-20.7% (inactive),–
Nc1cccc(OCCCCCOc2cccc(N)c2)c1,–,16.4 µM (active)
CCOC(=O)C1CCN(CC(=O)Nc2ccc(OC)c(S(=O)(=O)N3CCCCC3)c2)CC1,-21.2% (inactive),–
CCCCCCCCCCOC(=O)C[N+](C)(C)CC1CCCCC1O (stereo unspecified),-24.1% (inactive),–
Cn1c2ccccc2c2cc(/C=C(\NC(=O)c3ccccc3)C(=O)NCC(=O)O)ccc21,7.87% (inactive),–
Cc1ccc(NC(=O)Cn2cnc3c(OCc4ccccc4)ncnc32)cc1C,-17.5% (inactive),–
OCCC1CN(Cc2ccc(Oc3ncccn3)cc2)CCN1CCc1ccccc1 (stereo unspecified),-23.7% (inactive),–
CC1Cc2cc(S(=O)(=O)CCC(=O)NCc3ccc(Cl)cc3)ccc2N1C(=O)C1CC1 (stereo unspecified),–,4.61 µM (active)
CCCC(=O)NC(=S)Nc1ccc(CN2CCOCC2)cc1,11.6% (inactive),–
COCCn1nnnc1C(c1cc2ccc(OC)cc2[nH]c1=O)N1CCc2ccccc2C1 (stereo unspecified),-20.4% (inactive),–
O=C(Nc1cccc2cccnc12)c1cccc2c(Br)cccc12,-20.3% (inactive),–
CC(=O)Nc1cccc(OCC(=O)/C=C2\N(C)c3ccccc3C2(C)C)c1,–,7.31 µM (active)
